Laboratory results from PubChem BioAssay (NCI).
The panel holds about 79,000 compounds, 15% with a hit somewhere; the sample as a whole holds those more often. The source made the active and inactive calls. Cut-off read from the data, not from the text of the source: active = growth inhibition above about 70%; inactive = the rest.

Experiments:
[1] = NCI Yeast Anticancer Drug Screen. Data for the rad50 strain (AID 155);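 note: 0% = growth of vehicle-only cultures of the same strain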; conditions: S. cerevisiae rad50 strain growth inhibition; at 50.0 µM; active compounds read high
How it was run: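 Yeast carrying a defined DNA repair defect were exposed to test compounds, and growth was compared with vehicle-treated controls to give percent inhibition.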

[2] = NCI Yeast Anticancer Drug Screen. Data for the mec2-1 strain (AID 157); conditions: S. cerevisiae mec2-1 strain, at 50.0 µM, active compounds read high
How it was run: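 Yeast mec2-1 mutant treated with compound. Readout: growth inhibition vs vehicle controls.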

[3] = NCI Yeast Anticancer Drug Screen. Data for the sgs1 mgt1 strain (AID 161);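 note: 0% = growth of cultures given vehicle only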; conditions: S. cerevisiae sgs1 mgt1 strain, at 50.0 µM, active compounds read high
How it was run: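 Genetically altered yeast, compound exposure, growth inhibition relative to vehicle.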

[4] = NCI Yeast Anticancer Drug Screen. Data for the cln2 rad14 strain (AID 165);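 note: 0% = growth equal to vehicle treated cultures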; conditions: S. cerevisiae cln2 rad14 strain, at 50.0 µM, active compounds read high
How it was run: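 cln2 rad14 yeast strain; compound exposure; growth inhibition read vs vehicle controls.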

[5] = NCI Yeast Anticancer Drug Screen. Data for the bub3 strain (AID 167); conditions: S. cerevisiae bub3 mutant strain, at 50.0 µM, active compounds read high
How it was run: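 Compounds were applied to a genetically altered yeast strain carrying a cell-cycle control defect. Growth inhibition was scored against vehicle-treated controls.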

[6] = NCI Yeast Anticancer Drug Screen. Data for the mlh1 rad18 strain (AID 175); conditions: S. cerevisiae mlh1 rad18 strain growth inhibition; at 50.0 µM; active compounds read high
How it was run: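 Yeast w/ defined DNA-repair lesions; compound exposure; growth vs vehicle controls → % inhibition.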

Measured: growth inhibition

O=C(O)Cc1n[nH]c(=O)c2ccccc12
inactive: [1] -21.1% | [2] -5.2% | [3] -0.45% | [4] -2.75% | [5] -25.9% | [6] -7.7%

O=[N+]([O-])c1ccc(N/N=C\C2CC=C3c4ccccc4CCC3C2/C=N\Nc2ccc([N+](=O)[O-])cc2[N+](=O)[O-])c([N+](=O)[O-])c1 (configuration not stated)
inactive: [1] 0.75% | [2] 3.1% | [3] -15.1% | [4] -9.7% | [5] -3.3% | [6] -5.85%

CCOC(=O)Oc1ccc(C(=O)Oc2cc(Cl)c(Cl)cc2Cl)cc1OC
inactive: [1] 3.9% | [2] 4.7% | [3] 3.25% | [4] 18% | [5] -13.9% | [6] 7%

O=C(OCCCCCCCCOC(=O)c1cccc([N+](=O)[O-])c1)c1cccc([N+](=O)[O-])c1
inactive: [1] 20.9% | [2] 11.8% | [3] 11.8% | [4] 8.15% | [5] -5.55% | [6] 4.85%

C/C(=N\O)C1(C)CC=CCC1C(=O)O (configuration not stated)
inactive: [1] -4.8% | [2] 4.5% | [3] 2.8% | [4] 19.2% | [5] -11.3% | [6] 1.4%

O=C1CSC(c2ccccc2[N+](=O)[O-])N1c1ccc(-n2c(-c3ccccc3)nc3ccccc3c2=O)cc1 (configuration not stated)
inactive: [1] -8.95% | [2] -10.1% | [3] -4.05% | [4] -16.1% | [5] 13.3% | [6] 7.6%

Cc1ccc2nccnc2c1
inactive: [1] -2.45% | [2] 3.9% | [3] -12.2% | [4] 5.1% | [5] 10.9% | [6] -1.85%

COc1ccc(/C=N/Nc2nc3ccccc3c(=O)n2-c2ccccc2)c(OCc2ccccc2)c1
inactive: [1] 4.7% | [2] 5.2% | [3] 5.5% | [4] -0.1% | [5] 9% | [6] 9.85%

OCC1CCCCCCCCCC1
inactive: [1] 36.3% | [2] -10.7% | [3] 29.8% | [4] 25.1% | [5] 20.1% | [6] 44.5%

COc1ccc(NC(=O)CCc2cc(-c3ccc(O)c(OC)c3)nc(NC#N)n2)cc1
inactive: [1] -8.1% | [2] 9% | [3] -37% | [4] 6% | [5] 27.6% | [6] -28.9%

CSc1cnn(CCC#N)c(=O)n1
inactive: [1] 16.4% | [2] 14.1% | [3] 19.9% | [4] 2.4% | [5] 15.7% | [6] 2.35%

CCCCCCCCCCCCCCCCCCCC/C=C/C1CC(=O)OC1=O (configuration not stated)
inactive: [1] -4.8% | [2] -6% | [3] 16.9% | [4] 26.8% | [5] 16.9% | [6] 7.1%

C[C@H]1C(=O)CCC2[C@]3(C)CC4OC(=O)C5(CC[C@@]6(C)CCC(C)(C)CC6C45C)C3CC[C@@]21C (some centres not stated)
inactive: [1] -0.7% | [2] -7.25% | [3] -25.9% | [4] -3.65% | [5] -34.9% | [6] -15%

COc1cc2c(cc1OC)C1(CCCl)C3CC4C(=CCOC5CC(=O)N2C1C54)CN3C(=O)Cc1ccccc1 (configuration not stated)
inactive: [1] 40.2% | [2] 4.95% | [3] 16.4% | [4] 11.2% | [5] 5.9% | [6] 23.6%

CNNC1=NS(=O)(=O)c2cc(C(=O)OC)c(Cl)cc2S1
inactive: [1] 8.75% | [2] -2.25% | [3] -9.9% | [4] 0.5% | [5] -6% | [6] 8.25%

CCC(CCC(=O)c1ccccc1)[N+](=O)[O-] (configuration not stated)
inactive: [1] -3.65% | [2] -14.8% | [3] -5.7% | [4] -8.5% | [5] 13.8% | [6] 7.2%

O=C1C(c2ccccc2)=C(c2ccccc2)c2ccc(Cl)cc21
inactive: [1] 13.7% | [2] 15.6% | [3] 8.85% | [4] 7.75% | [5] 0.45% | [6] 6.45%

COc1cc(C2c3cc4c(cc3OC(O)C2C)OCO4)cc(OC)c1OC (configuration not stated)
inactive: [1] -11.9% | [2] 4.85% | [3] 11.7% | [4] -46.6% | [5] 16.1% | [6] -4.15%

CC(=O)n1c2ccccc2c2nc3ccccc3nc21
inactive: [1] 0.3% | [2] 10.4% | [3] 11.9% | [4] -30.9% | [5] -19.6% | [6] -14.1%

O=C1NN=C(C2CCCCC2)C12CCCCC2
inactive: [1] 8.05% | [2] -2.85% | [3] 1.3% | [4] 2.85% | [5] 5.45% | [6] -8.4%

CC1=C(/C=C/C(O)CC(O)(C(F)(F)F)C(F)(F)F)C(C)(C)CCC1 (configuration not stated)
inactive: [1] 38% | [2] 20.8% | [3] 18.9% | [4] 43.2% | [5] 17% | [6] 63.1%

CC(=O)[O-].O=S(=O)(Nc1ncccn1)c1ccc(N=Cc2ccccc2O)cc1.O=S(=O)(Nc1ncccn1)c1ccc(N=Cc2ccccc2O)cc1.[Cu+2]
inactive: [1] -7.4% | [2] -21.6% | [3] -17.4% | [4] -8.25% | [5] -17.6% | [6] -1.35%

CCOC(=O)Cc1c(C)cc(C)cc1C
inactive: [1] 18.9% | [2] -6.3% | [3] -10.4% | [4] 3.35% | [5] 15.7% | [6] 10.4%

CSCCC(NC(=O)c1cnc2ccccc2c1)C(N)=O (configuration not stated)
inactive: [1] -0.25% | [2] -4.85% | [3] 2.6% | [4] -33.6% | [5] -21.8% | [6] 14.8%

Cc1cccc(NC(=S)Nc2ccc(-c3ccc(NC(=S)Nc4cccc(C)c4)cc3)cc2)c1
inactive: [1] -0.2% | [2] 22.6% | [3] 29.9% | [4] 0.15% | [5] 16.2% | [6] 34.7%

N#CCCN(CCC#N)Cc1ccc2c(O)c(CN(CCC#N)CCC#N)ccc2c1O
inactive: [1] 23.8% | [2] 7.35% | [3] 3.35% | [4] -1.65% | [5] -0.15% | [6] 3.65%

O=C(O)CCC(=O)CCC(=O)c1ccc(O)c2ncccc12
inactive: [1] -6.55% | [2] 6.2% | [3] 16.8% | [4] 26.5% | [5] 16.2% | [6] 21.5%

CCCCCNC(=O)c1ccc([N+](=O)[O-])cc1
inactive: [1] 7.35% | [2] -1.75% | [3] 3.75% | [4] 4.85% | [5] -1% | [6] 13.9%

CC/C(Cl)=N\OC(=O)Nc1ccc(F)cc1F
inactive: [1] 2.2% | [2] -12.1% | [3] -4.05% | [4] 7.05% | [5] -6.45% | [6] -26.4%

COc1ccc(OC)c(NC(=O)Oc2cc(C)c(Cl)c(C)c2)c1
inactive: [1] 5.85% | [2] -1.85% | [3] 7.1% | [4] 8.25% | [5] 9.1% | [6] 6.35%

CCOC(=O)CCc1ccco1
inactive: [1] 3.15% | [2] -5.7% | [3] -4.45% | [4] 4.15% | [5] 9.1% | [6] 15.2%

CC(=O)Nc1ccccc1N
inactive: [1] 15.4% | [2] 14.9% | [3] -2.85% | [4] 4.6% | [5] -14.3% | [6] 14.5%

O=[N+]([O-])c1ccc(/C=N/Nc2cnnc(Cl)c2Cl)cc1
inactive: [1] -0.6% | [2] 1.75% | [3] -1.95% | [4] -33% | [5] 2.45% | [6] 1.65%

C=CCOC(=O)Nc1ccc(C)c(NC(=O)OCC=C)c1
inactive: [1] -28.3% | [2] -45% | [3] -9.1% | [4] -25.5% | [5] -12.6% | [6] -33.1%

CCOC(=O)C1C(C)=CC(=O)CC1CC (configuration not stated)
inactive: [1] 24.3% | [2] -10.7% | [3] 14.8% | [4] -1.05% | [5] -3.85% | [6] 22.5%

COC(=O)c1nnn(-c2ccc(Cl)cc2Cl)c1N
inactive: [1] -6.35% | [2] -18% | [3] -14.6% | [4] 6.3% | [5] -19.3% | [6] 14%

CC(=O)CC(=O)OC1CCCC(C)C1 (configuration not stated)
inactive: [1] -9.55% | [2] 1% | [3] -17.9% | [4] -39.4% | [5] -22.8% | [6] -15.2%
